The results in this text go back to PubChem BioAssay AID2796 (The Scripps Research Institute Molecular Screening Center, 2010).

Among all 320,000 compounds or so, about 8,000 (2.5%) were called active. Only a selection was taken, and actives are over-represented in it overall. Unmarked numbers belong to inactive results. Cut-off read from the data, not from the text of the source: active = activation above about 47%; inactive = the rest.

Aryl hydrocarbon receptor (Homo sapiens), sequence (P35869 whole entry, looked up): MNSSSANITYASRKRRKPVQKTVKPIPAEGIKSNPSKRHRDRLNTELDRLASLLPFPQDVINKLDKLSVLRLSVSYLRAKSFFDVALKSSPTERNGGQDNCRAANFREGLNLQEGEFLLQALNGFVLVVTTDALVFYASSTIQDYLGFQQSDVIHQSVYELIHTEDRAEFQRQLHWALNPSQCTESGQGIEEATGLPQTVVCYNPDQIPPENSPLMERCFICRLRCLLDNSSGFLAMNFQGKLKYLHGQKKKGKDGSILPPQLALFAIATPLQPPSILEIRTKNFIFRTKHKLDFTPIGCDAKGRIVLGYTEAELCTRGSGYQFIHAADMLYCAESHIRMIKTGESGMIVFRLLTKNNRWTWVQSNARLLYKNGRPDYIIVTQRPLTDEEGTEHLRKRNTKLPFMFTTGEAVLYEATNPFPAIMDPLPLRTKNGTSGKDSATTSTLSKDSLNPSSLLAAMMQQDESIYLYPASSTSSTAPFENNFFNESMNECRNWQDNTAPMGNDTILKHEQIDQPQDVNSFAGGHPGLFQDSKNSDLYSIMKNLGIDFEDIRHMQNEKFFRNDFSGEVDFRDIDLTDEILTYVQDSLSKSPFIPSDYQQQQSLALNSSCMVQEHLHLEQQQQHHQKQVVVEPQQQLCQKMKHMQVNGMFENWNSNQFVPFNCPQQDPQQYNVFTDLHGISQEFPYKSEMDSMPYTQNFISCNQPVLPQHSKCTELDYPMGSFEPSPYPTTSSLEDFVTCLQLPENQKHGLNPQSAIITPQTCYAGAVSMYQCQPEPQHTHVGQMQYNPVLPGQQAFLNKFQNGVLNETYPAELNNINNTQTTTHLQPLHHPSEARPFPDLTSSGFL

The assay concerns the target Aryl hydrocarbon receptor (Homo sapiens) (UniProt P35869). Kind of assay: AHR activators, primary screen, cell-based, luminescence, luciferase reporter, human (AID 2796).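 Note: 0% = vehicle wells and 100% = reference agonist.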 The conditions noted are these: AHR-responsive luciferase reporter cells, at 5 µM, hits give high values. Background: A reporter such as luciferase makes a cellular process visible.
Take `O=C(N/N=C/c1ccco1)c1csc2c1CCCC2`: the activation is 8.16%.

With `CN(C)CCCNC(=S)N1CCC(c2nc3ccccc3[nH]2)CC1`, the activation was -0.37%.

Take `Cc1cccc(NC(=O)c2cccnc2Cl)n1`: the activation is -1.7%.

On to `CC(C)NC(=O)CSc1ccccc1C(=O)NCc1ccc2c(c1)OCO2`, for which the activation is 1.44%.

For `COc1ccc(N2C(=O)c3cccc4cccc(c34)C2=O)nn1`, the activation was 65% (active).

Take `CC(=O)Nc1ccc(NC(=O)CSc2nnc(COc3ccccc3C)n2CC2CCCO2)cc1` (stereo not drawn): the activation was 1.11%.

Regarding `CCOC(=O)CNC(=O)N1c2ccccc2Sc2ccccc21`, the activation was -1.17%.

Take `OCCCNc1nccc(-c2cc(Nc3cccc(Cl)c3)ncn2)n1`: the activation is -11.1%.

Take `Cc1nn(C)c(Cl)c1CN1CCC(Oc2ccc(C(=O)N3CCCC3)cc2)CC1`: the activation was -2.1%.

Turning to `COC(=O)C(C)C1Sc2ccccc2NC1=O` (stereo not drawn), the activation is -0.86%.

As to `O=C1Nc2ccccc2/C1=C/c1ccnc2ccccc12`, the activation was 8.16%.

Consider `N#Cc1nc(COc2ccc(-c3ccccc3)cc2)oc1NCc1cccnc1`, for which the activation was -4.66%.

With `COc1ccc(NC(=O)C2=C(C)NC(=O)NC2c2ccccc2[N+](=O)[O-])cc1` (stereo not drawn), the activation is 2.47%.

On to `Cn1cccc1C(=O)OCC(=O)NCCc1ccccc1`, for which the activation was 7.54%.

`COc1cccc(-c2nn(C)c3sc(C(=O)N4CCN(c5ccccc5)CC4)cc23)c1`: the activation is 9.25%.

In the case of `COc1ccccc1CNC(=O)c1ccc(CS(=O)(=O)c2ccccc2)o1`, the activation is -0.56%.

As to `Fc1ccc2nc(Nc3nc4c(s3)CCCC4)sc2c1`, the activation was 49.8% (active).

For the molecule `Cc1cc2c(=O)n(C)c(SCC(=O)c3cc4ccccc4o3)nc2s1`, the activation is 15.9%.

As for `COc1ccc(CCOC2OC(CO)C(OC(=O)/C=C/c3ccc(O)c(OC)c3)C(O[C@H]3O[C@@H](C)[C@H](O)[C@@H](O)[C@H]3O)C2O)cc1O` (stereo partly drawn), the activation is 1.88%.

As to `Cn1cncc1C#Cc1c(-c2ccsc2)sc2ccccc12`, the activation was 52.7% (active).

Regarding `CCN(CC)CCNC(=O)CCCCCn1c(=O)[nH]c2cc(C(=O)OC)ccc2c1=O`, the activation was 1.58%.

Regarding `Cc1ccc(O)c(CCc2ccccc2)n1`, the activation is 21.5%.

Take `c1ccc(-c2nnc(SCc3nc4ccccc4[nH]3)o2)cc1`: the activation was 59.8% (active).

On to `O=C(CNC(=O)c1cc(=O)[nH]c2ccccc12)Nc1ccc(F)c(F)c1`, for which the activation was 70.8% (active).

Consider `Cc1cc([N+](=O)[O-])c(NC2CCCCC2)c([N+](=O)[O-])c1`, for which the activation is -4%.

Consider `CCn1c(=O)c([N+](=O)[O-])c(NCc2ccc3c(c2)OCO3)c2ccccc21`, for which the activation is 47.1% (active).

With `N/C(=N\OS(=O)(=O)c1cccc([N+](=O)[O-])c1)c1ccncc1`, the activation is 0.65%.

As for `O=C(Nc1ccc(NC(=O)c2ccco2)c(Cl)c1)c1cccc([N+](=O)[O-])c1`, the activation was 2.52%.

Regarding `C[C@@H]1NC(=O)c2cc([N+](=O)[O-])cc(F)c2NCCC[C@@H](C(N)=O)NC(=O)[C@H](CC(N)=O)NC1=O`, the activation is -4.67%.

Take `CC(C)(C)OC(=O)CNC(=O)c1[nH]cnc1C(=O)N[C@@H](CCCCN)C(=O)OC(C)(C)C`: the activation was 0.13%.

In the case of `CSc1nc2sc3c(c2c(=O)[nH]1)CCc1ccccc1-3`, the activation is 74% (active).

In the case of `COc1ccc2oc(-c3cccc(NC(=O)CSc4ccc(Cl)cc4)c3)nc2c1`, the activation was 28.6%.

Turning to `CS(=O)(=O)N1CCCC(C(=O)N2CCOCC2)C1` (stereo not drawn), the activation is -4.42%.

In the case of `COc1ccc(-c2ccc3nnc(SCC(=O)Nc4ccc(NC(C)=O)cc4)n3n2)cc1`, the activation is 3.13%.

For `O=C(O)CCC(=O)NCc1ccc2[nH]c3c(c2c1)CCCC3`, the activation was 1.38%.

For the molecule `COc1ccc2[nH]c(=O)c(CN(CC3CCCO3)C(=O)Nc3ccccc3)cc2c1` (stereo not drawn), the activation was 0.61%.

On to `Cc1nc(NC(CC(C)C)C(=O)O)c2nc(C)oc2n1` (stereo not drawn), for which the activation is 1.08%.

As for `COC(=O)c1sccc1NC(=O)COc1ccc(Cl)cc1`, the activation is 3.07%.

On to `O=C(Nc1ccc2c(c1)OCCO2)C1CCCN(c2ncccn2)C1` (stereo not drawn), for which the activation is 20.4%.

For the molecule `O=C(NNC(=O)c1cccnc1)Nc1ccccc1`, the activation is -0.59%.

Regarding `COCC1CCCN(Cc2nc(-c3ccc4c(c3)OCO4)no2)C1` (stereo not drawn), the activation was 52.6% (active).

Turning to `CC(C)CCNC(=O)C(C)N(C(=O)Cn1nnc(-c2ccc(F)cc2)n1)C1CCCC1` (stereo not drawn), the activation was -2.15%.

`Cc1cccc(/C=N/NC(=O)CNc2cccc3ccccc23)n1`: the activation was 46%.

Consider `O=S(=O)(NCc1ccccc1Br)c1ccccc1Br`, for which the activation is -0.52%.

As to `C/C(=N\NC(=O)c1ccc2ccccc2c1)c1cccnc1`, the activation is 32.5%.

Take `COc1ccc(CCNC(=O)c2nnc(CS(=O)(=O)c3ccccc3)o2)cc1OC`: the activation is -2.96%.

As for `COC(=O)C1=C(C)N(C(C)c2ccccc2)C(=O)/C1=C\c1ccco1` (stereo not drawn), the activation is 1.2%.

With `C=CCn1c(SCC(=O)Nc2ccc(NC(C)=O)cc2)nc2sc(C)c(C)c2c1=O`, the activation was 0.33%.

In the case of `O=C(NNC(=O)c1cc2c(s1)CCCC2)c1ccccc1`, the activation was 4.72%.

On to `Cn1c(=O)n(C)c2cc(/C=N/NC(=O)c3cccc(Br)c3)ccc21`, for which the activation was 31.6%.

As to `OCCCNc1nc(-c2ccccc2)c2cc(Cl)ccc2n1`, the activation is 3.68%.

Take `COc1cc(OC)cc(C(=O)NCC(=O)N2CCCCCCC2)c1`: the activation was 17.3%.

In the case of `O=C(Nc1ccc(OC(F)(F)F)cc1)c1ccc2c(c1)no[n+]2[O-]`, the activation was 93.6% (active).

On to `O=C(NCCCn1ccnc1)c1cc(-c2ccccc2)on1`, for which the activation was 168% (active).

Regarding `CC(=O)NCCc1nc2cc(NC(=O)c3ccccc3)ccc2n1C`, the activation is 5.94%.

With `O=C(NCc1ccncc1)c1ccc(NS(=O)(=O)c2cccc([N+](=O)[O-])c2)cc1`, the activation was -0.44%.

As to `O=C(O)CCCCCNc1ncnc2ccc(Br)cc12`, the activation was 4.84%.

As to `Nc1ncc(CN2CCCC(C(=O)Nc3ccc(-c4ccco4)cc3)C2)cn1` (stereo not drawn), the activation is 5.9%.

Regarding `O=C(Nc1ccc2ccccc2c1)Nc1ccc2snnc2c1`, the activation is 7.08%.

Turning to `COc1ccc(C2OCC3(CO2)SC(=O)NC3=O)cc1OC` (stereo not drawn), the activation is 3.57%.

`CCOC(=O)CSc1ccccn1`: the activation is -0.06%.

As to `COc1ccc(C)cc1-n1nnnc1SCc1nc2ccccc2c(=O)[nH]1`, the activation is 24.9%.

For the molecule `COc1ccc(CCNC(=O)c2ccc(CS(=O)(=O)c3ccc(Br)cc3)o2)cc1OC`, the activation was 2.36%.

With `COc1ccc(OCCNC(=O)c2cc(C3CC3)nc3c2cnn3C(C)C)cc1`, the activation is 5.03%.

With `O=c1c(/C=N/O)coc2ccc(Cl)cc12`, the activation was -0.55%.

Turning to `O=C(Nc1cc(S(=O)(=O)Nc2ccc(Cl)cc2)ccc1O)c1ccc(F)cc1F`, the activation is 111% (active).

Regarding `CCc1ccccc1NC(=O)/C(=C/c1ccccc1)c1ccccc1`, the activation is 0.15%.

With `COc1ccc2oc(C(=O)OCC(=O)N(CC(C)C)c3c(N)n(Cc4ccccc4)c(=O)[nH]c3=O)c(C)c2c1`, the activation was -3.35%.

Take `Cn1c(=O)c(C(=O)Nc2ncccn2)c(O)c2ccccc21`: the activation was 66.7% (active).

For `Cc1ccc2c(Cl)c(C(=O)NCCCn3ccnc3)sc2c1`, the activation was 55.7% (active).

Take `COc1cccc2sc3cc(NCC[C@@H]4CCCN4C)ccc3c(=O)c12`: the activation is 72.2% (active).

In the case of `NC(=O)C1(N2CCCCC2)CCN(C(=O)c2ccc(C#Cc3ccccc3)o2)CC1`, the activation was 0.68%.

Regarding `CCOc1ccc(CN2CCN(CCCc3ccccc3)C(CCO)C2)cc1` (stereo not drawn), the activation is 0.01%.

Consider `Cc1ccc2c(Cl)c(C(=O)Nc3nn[nH]n3)sc2c1`, for which the activation was 1.09%.

As to `O=C(CCNC(=O)c1ccccc1Cl)NN=Cc1ccco1`, the activation was -0.2%.

With `Cn1cc(CCC(=O)NCc2ccc3c(c2)OCO3)c2ccccc21`, the activation is 8.58%.

Take `N#CCC(=O)NC(=O)NCC1CC1`: the activation is 3.61%.

On to `Cc1cc(C)nc(SCc2nnc(SCC(=O)OC3CCCCC3)o2)n1`, for which the activation was 0.2%.

Turning to `C=CCSc1nnc(Cn2c(=O)sc3ccccc32)n1C`, the activation was 0.37%.

Take `CCCCCCC(=O)Nc1nc(C)c(-c2csc(Nc3cc(Cl)ccc3OC)n2)s1`: the activation was 40.2%.

Consider `O=S(=O)(NCCSc1ccccn1)c1ccc(Cl)cc1`, for which the activation is 0.03%.

Regarding `CN(C)S(=O)(=O)Oc1ccccc1C(=O)Nc1ccccc1Cl`, the activation was 106% (active).

For `Cc1cc(Br)ccc1NC(=O)c1cnc(N2CCN(c3ccccn3)CC2)c2ccccc12`, the activation was 20.2%.

Turning to `CCn1c(CN2C(=O)CSc3ccccc32)n[nH]c1=S`, the activation is 1.51%.

Take `Cc1ccc(C2CCN(C(=S)Nc3cccc(Cl)c3)C2)cc1` (stereo not drawn): the activation is 0.22%.

On to `Cc1ccc2nc(Nc3ccccc3)cc(C)c2c1`, for which the activation was 26.6%.

As to `COc1cc(NC(=O)Nc2ccc(C)cc2)cc([N+](=O)[O-])c1`, the activation is 61.8% (active).

As for `Cc1cccc(N=C2NN=C(c3c[nH]c4ccccc34)CS2)c1`, the activation was 99.4% (active).

In the case of `COc1ccc(OC)c(-c2csc(NC(=O)COC(=O)C3CC3)n2)c1`, the activation was -1.02%.

Take `CCOc1ccc(CN2CCN(Cc3ccon3)CC2CCO)cc1` (stereo not drawn): the activation is 7.62%.

As for `Cc1c([N+](=O)[O-])c(N)nn1C`, the activation is 2.61%.

As to `O=C(Nc1cc(S(=O)(=O)N2CCCCC2)ccc1Cl)C1COc2ccccc2O1` (stereo not drawn), the activation is 0.26%.

Regarding `CC(C)C(=O)Nc1ccc2oc(=O)ccc2c1`, the activation was 1.62%.
